Data on 45 molecules can be found in the supplement of paper PMC10600219.

SMILES strings stand for the structures. Counter-ions that a name gives are not always drawn. Over roughly 2,800 compounds, “cell viability relative to vehicle” has its median near 1.1; the lowest 2% begin near 0.19. What follows is part of a selection rich in the lowest values, with near analogues and random picks from the rest.

The subject of the assay is NCI-H2228 parental. Description: cell viability relative to vehicle (fraction of vehicle); NCI-H2228 is an ALK-positive lung cancer line and DTP means drug-tolerant persister; higher = less growth inhibition. The conditions noted are these: 100 nM; treatment time 6 days. The gist of the method: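 NCI-H2228 parental cells and drug-tolerant persister cells were plated in 384-well plates; the persisters had been generated with 1000 nM of a targeted drug over 13 days. One day later, the 3114-agent TargetMol anti-cancer compound library was added at 100 nM, with DMSO serving as vehicle. ATP was measured 6 days after that using the CellTiter-Glo 3D Cell Viability Assay. Values are cell viability expressed relative to vehicle-treated cells.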
With `CC(=O)OC(CC(C)C1=C2C[C@H](O)C3[C@@]4(C)CCC(=O)C(C)(C)C4CC[C@]3(C)[C@@]2(C)CC1)C1OC1(C)C` (stereo not given in full) [Alisol B 23-acetate], the cell viability is 0.99.

For `CC(C)C[C@H](NC(=O)[C@@H](O)[C@H](N)Cc1ccccc1)C(=O)O` [Ubenimex], the cell viability was determined as 1.08.

On to `CNC(=O)[C@H](Cc1ccccc1)NC(=O)[C@H](CC(C)C)[C@H](CSc1cccs1)C(=O)NO` [Batimastat], for which the cell viability was determined as 1.08.

In the case of `CC(C)C[C@H](NC(=O)[C@@H](NC(=O)c1cccc(-c2ccccc2)n1)[C@@H](C)O)B(O)O` [Delanzomib], the cell viability came to 0.096.

Turning to `CC(C)C[C@H](NC(=O)[C@H](Cc1ccccc1)NC(=O)c1cnccn1)B(O)O` [Bortezomib], the cell viability was 0.067.

Consider `CC(C)C[C@H](NC(=O)[C@@H](O)[C@H](N)Cc1ccccc1)C(=O)O` [Bestatin hydrochloride], for which the cell viability was found to be 1.16.

`CCCOc1ccc(/C=C2\SC(=O)NC2=O)cc1`: the cell viability worked out at 1.11.

In the case of `CCn1c(=Cc2cccc[n+]2CC)sc(=C2Sc3ccccc3N2C)c1=O`, the cell viability is 1.04.

For `COc1ccc(/C=C/c2cc(O)cc(O[C@@H]3O[C@H](CO)[C@@H](O)[C@H](O)[C@H]3O)c2)cc1O` [Rhaponiticin], the cell viability turned out to be 1.11.

Turning to `CC(C)=CCC[C@](C)(O[C@@H]1O[C@H](CO)[C@@H](O)[C@H](O)[C@H]1O)[C@H]1CC[C@]2(C)[C@@H]1[C@H](O)C[C@@H]1[C@@]3(C)CC[C@H](O)C(C)(C)[C@@H]3[C@@H](O)C[C@]12C` [Ginsenoside F1], the cell viability amounted to 1.1.

With `C=C1CC[C@@H]2[C@](C)(CO[C@@H]3O[C@H](CO)[C@@H](O)[C@H](O)[C@H]3O)CCC[C@@]2(C)[C@@H]1CCC1=CCOC1=O` [Neoandrographolide], the cell viability was 1.08.

As for `O=C1N[C@@H](Cc2c[nH]c3ccccc23)C(=O)N2CCC[C@@H]12` [Brevianamide F], the cell viability turned out to be 1.05.

As to `Nc1nc(O)c2[nH]nnc2n1` [8-Azaguanine], the cell viability stood at 0.571.

Consider `COc1ccc(CNc2nc(N3CCC[C@H]3CO)ncc2C(=O)NCc2ncccn2)cc1Cl` [Avanafil], for which the cell viability stood at 0.966.

Regarding `CCc1cnn2c(NCc3ccc[n+]([O-])c3)cc(N3CCCC[C@H]3CCO)nc12` [Dinaciclib], the cell viability was found to be 0.118.

On to `O=C1C[C@@H](c2ccc(O)c(O)c2)Oc2cc(O)cc(O)c21` [Eriodictyol], for which the cell viability came out at 1.04.

On to `N#Cc1cnc(Nc2cc(NC[C@H]3CNCCO3)c(C(F)(F)F)cn2)cn1`, for which the cell viability came out at 1.07.

For the molecule `COc1cccc(OCCCN)c1-c1cc(Nc2cnc(C#N)cn2)n[nH]1` [Prexasertib dihydrochloride], the cell viability amounted to 0.169.

`Cc1cc(O)c(C(=O)CCC(C)C)c(=O)o1` [Pogostone]: the cell viability was found to be 1.04.

In the case of `O=C(NCc1ccc(S(=O)(=O)c2cc(F)cc(F)c2)cc1)c1ccc2nccn2c1`, the cell viability was 0.117.

Consider `Cc1ccc(S(=O)(=O)Cc2nc(-c3ccc(C(=O)NCc4cccnc4)cc3)oc2C)cc1`, for which the cell viability is 0.875.

For `O=S(=O)(c1ccc(Cl)cc1)N1CCN(c2ccnc3cc(Cl)ccc23)CC1`, the cell viability amounted to 1.08.

As to `CCCCCCCCCCCCCCOc1ccc(C(=O)O)o1`, the cell viability turned out to be 1.05.

On to `O=C(NCCN1CCOCC1)Nc1ccc(C(=O)/C=C/c2cccc(N3CCOCC3)n2)cc1`, for which the cell viability came to 1.09.

With `CC(=O)c1cnc2ccc(-c3cc(Cl)c(O)c(Cl)c3)nc2c1N[C@H]1CC[C@H](CN(C)C)CC1`, the cell viability was determined as 0.657.

With `O=C(NCCCNc1nc(Nc2cccc(CN3CCOCC3)c2)ncc1C1CC1)C1CCC1`, the cell viability was determined as 0.937.

Regarding `CCCC(CCC)C(=O)Nc1ccn([C@@H]2O[C@H](CO)[C@@H](O)C2(F)F)c(=O)n1`, the cell viability came to 1.12.

In the case of `CC(=O)Nc1ccn([C@@H]2O[C@H](CO)[C@@H](O)[C@H]2O)c(=O)n1` [N4-Acetylcytidine], the cell viability was 1.06.

On to `Nc1ccn([C@@H]2O[C@H](CO)[C@@H](O)C2(F)F)c(=O)n1` [Gemcitabine HCl], for which the cell viability turned out to be 0.121.

Consider `Nc1ccn([C@@H]2O[C@H](CO)[C@@H](O)[C@H]2O)c(=O)n1` [Cytidine], for which the cell viability was found to be 0.915.

In the case of `Nc1ccn([C@@H]2O[C@H](CO)[C@@H](O)[C@@H]2O)c(=O)n1` [Cytarabine], the cell viability was 0.12.

In the case of `Nc1ccn([C@@H]2O[C@H](CO)[C@@H](O)C2(F)F)c(=O)n1` [Gemcitabine], the cell viability came to 0.0956.

As for `Nc1ccn([C@@H]2CS[C@H](CO)O2)c(=O)n1` [Lamivudine], the cell viability was 1.21.

Consider `C[C@H](NP(=O)(OC[C@H]1O[C@@H](n2ccc(N)nc2=O)C(F)(F)[C@@H]1O)Oc1ccccc1)C(=O)OCc1ccccc1` (stereo not given in full) [Acelarin], for which the cell viability was 0.135.

Turning to `Nc1ccn([C@H]2C[C@H](O)[C@@H](CO)O2)c(=O)n1` [2'-Deoxycytidine monohydrate], the cell viability was 1.07.

As for `CCNC(=O)c1cc2c(-c3cc(C(C)(C)O)ccc3Oc3c(C)cc(F)cc3C)cn(C)c(=O)c2[nH]1`, the cell viability turned out to be 0.898.

Consider `C[C@H](NC(=O)CCC(F)(F)F)C(=O)N[C@@H]1C(=O)N(CCO)c2ncccc2-c2ccccc21` [Crenigacestat], for which the cell viability stood at 1.05.

In the case of `CC(C)=CCC[C@](C)(O[C@@H]1O[C@H](CO)[C@@H](O)[C@H](O)[C@H]1O)[C@H]1CC[C@]2(C)[C@@H]1[C@H](O)C[C@@H]1[C@@]3(C)CC[C@H](O[C@@H]4O[C@H](CO)[C@@H](O)[C@H](O)[C@H]4O[C@@H]4O[C@H](CO)[C@@H](O)[C@H](O)[C@H]4O)C(C)(C)[C@@H]3CC[C@]12C` [Ginsenoside Rd], the cell viability turned out to be 1.18.

For `C=CC(=O)Nc1ccc(CN2C(=O)N(c3cc(OC)cc(OC)c3)Cc3cnc(Nc4ccc(N5CCN(C)CC5)cc4)nc32)cc1`, the cell viability was 0.858.

Turning to `OC[C@H]1O[C@@H](Oc2ccc3c(c2)OC[C@H]2c4cc5c(cc4O[C@@H]32)OCO5)[C@H](O)[C@@H](O)[C@@H]1O` [Trifolirhizin], the cell viability was determined as 1.02.

On to `O=c1cc(N2CCOCC2)oc2c(-c3ccc4c(c3)OCCO4)csc12`, for which the cell viability is 1.14.

In the case of `Nc1ccccc1NC(=O)CCCCCCC(=O)Nc1ccccc1`, the cell viability came out at 1.09.

Turning to `Cc1c[nH]c2nc(Nc3ccc(N4CCN(C)CC4)c(F)c3)nc(-c3cccc(CC#N)c3)c12`, the cell viability turned out to be 0.777.

Turning to `Cc1ncc(CCCN(C)C)cc1Nc1ncc2c(n1)-c1ccc(C(F)(F)F)cc1NC(=S)C2`, the cell viability was determined as 0.178.

For `C=C(C)[C@@H]1CC[C@]2(C)[C@H](CC=C3[C@@H]4[C@@H](C)[C@H](C)CC[C@]4(C)CC[C@]32C)[C@@]1(C)CCC(=O)O` [Roburic acid], the cell viability is 1.08.
